A selection: hits, their analogues and other compounds. The true share with any hit is near 2.4%.
SENP7 block – inhibitors of human SENP7 protease; Q9BQF6; recombinant SENP7, Z-RLRGG-aminoluciferin luminescence, 40 min; inhibition, % at 5 µM; actives 1.5% (n = 330,000);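 active = inhibition above about 50% at the single test dose, limit read from the data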
SENP6 block – blocks the human protease SENP6 | Q9GZR1 | Recombinant SENP6 catalytic domain, aminoluciferin luminescence | inhibition, % at 10 µM | actives 1.8% (n = 330,000) | AID 2599;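 active = inhibition above about 50% at the single tested dose, limit read from the data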
SENP8 block-1 – inhibitors of human SENP8 protease. actives 0.64% (n = 360,000). recombinant SENP8, Nedd8 substrate fluorescence. inhibition, % at 20 µM. AID 602440. Q96LD8; in the data active = inhibition mostly above about 40%, no sharp cut-off; inactive = mostly below about 27%
Target sequence (Q96LD8 whole entry, looked up): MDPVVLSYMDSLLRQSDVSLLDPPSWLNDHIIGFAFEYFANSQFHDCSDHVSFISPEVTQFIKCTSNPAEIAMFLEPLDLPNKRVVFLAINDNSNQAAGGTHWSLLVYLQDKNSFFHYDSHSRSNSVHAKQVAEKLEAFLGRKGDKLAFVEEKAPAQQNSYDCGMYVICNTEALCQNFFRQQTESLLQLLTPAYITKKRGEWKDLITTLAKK
Platelet DG rel – platelet dense granule release activity; human platelet-rich plasma, SFLLRN dense granule ATP release, luminescence; inhibition, %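 (compounds screened at 7.5 µM in platelet-rich plasma)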; actives 0.22% (n = 300,000); AID 1663;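 active = mean replicate score, as percent of positive control, at or above 50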
SENP8 block-2 – blocks the human protease SENP8; Q96LD8; AID 2540; purified SENP8, Z-RLRGG-aminoluciferin cleavage, luminescence; actives 1.2% (n = 330,000); inhibition, % at 10 µM; in the data active = inhibition above about 50%
SENP8 confirm – human SENP8 inhibition, confirmed; shares compounds with SENP7 block; Recombinant SENP8, Z-RLRGG-aminoluciferin luminescence, 60 min; inhibition, % at 12.5 µM; actives 40% (n = 6,200); AID 488912;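 active = mean inhibition across replicates above about 50%, limit read from the data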
SENP6 confirm – confirmation of human SENP6 protease inhibitors; AID 488915; shares compounds with SENP7 block; actives 58% (n = 6,200); recombinant SENP6, Z-RLRGG-aminoluciferin luminescence; inhibition, % at 12.5 µM
SENP7 confirm – human SENP7 inhibition, confirmed; shares compounds with SENP7 block; recombinant SENP7, Z-RLRGG-aminoluciferin luminescence, 40 min; inhibition, % at 12.5 µM; actives 69% (n = 6,200)
Casp3 SENP sel – caspase-3 inhibition (SENP selectivity assay); inhibition, % at 12.5 µM; AID 488918; shares compounds with SENP7 block; actives 60% (n = 6,200); purified caspase-3, Z-DEVD-aminoluciferin luminescence, 60 min;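 active = mean inhibition above about 50%, limit read from the data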
Target sequence (P42574 28-227 limits assumed): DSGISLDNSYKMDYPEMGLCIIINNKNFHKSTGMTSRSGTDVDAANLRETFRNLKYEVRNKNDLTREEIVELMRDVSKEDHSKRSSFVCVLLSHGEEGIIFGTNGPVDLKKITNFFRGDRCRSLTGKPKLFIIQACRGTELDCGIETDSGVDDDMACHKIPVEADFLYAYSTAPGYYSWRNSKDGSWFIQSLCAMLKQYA
Luc interf – counter-screen for SENP inhibitors: luminescence interference; actives 39% (n = 6,200); inhibition, % at 12.5 µM; AID 488919; shares compounds with SENP7 block; Pre-incubated SENP8/Z-RLRGG-aminoluciferin, luciferase luminescence interference;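 active = mean inhibition above about 50% when retested at one dose, limit read from the data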
Large screens that a line does not name were inactive (follow-up assays come after a bar, where shown).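 The calls were made as follows, unless noted: active = mean inhibition above about 50% in the one-dose retest (limit read from the data); inactive = the rest.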

Cc1ccc(C(=O)c2c(C)oc3c2C(=O)C(=O)c2ccccc2-3)cc1	SENP7 block 51, SENP8 block-1 106 | SENP8 confirm inactive | SENP6 confirm 57 | SENP7 confirm inactive | Casp3 SENP sel inactive | Luc interf inactive
COc1ccc(Cc2c(C3CCCCC3)nc3cc(C)c(Br)c(C)n23)c(C)c1	none (no result: SENP7 block, SENP6 block, Platelet DG rel, SENP8 block-2)
CCOC(=O)C1(Cc2ccccc2)CCCN(C(=O)COc2ccccc2OC)C1 (configuration not stated)	none (no result: SENP7 block, SENP6 block, Platelet DG rel, SENP8 block-2)
CCOC(=O)c1c(-c2ccc(OC)cc2)oc2c1C(OC(C)=O)CCC2 (configuration not stated)	none (no result: SENP7 block, SENP6 block, Platelet DG rel, SENP8 block-2)
O=C(Nc1nc2c(Cl)cccc2s1)c1ccc([N+](=O)[O-])o1	SENP6 block 59 | SENP8 confirm inactive | SENP6 confirm inactive | SENP7 confirm 77 | Casp3 SENP sel inactive | Luc interf inactive
COC(=O)COc1ccc2cc(-c3ccccc3)c(=O)oc2c1	SENP6 block 55.3 | SENP8 confirm inactive | SENP6 confirm inactive | SENP7 confirm inactive | Casp3 SENP sel inactive | Luc interf inactive
COc1ccc(NC(=O)CN2C(=O)NC(C)(C3CC3)C2=O)cc1S(=O)(=O)N1CCCCC1 (configuration not stated)	none (no result: Platelet DG rel)
Clc1ccccc1-c1nc(-c2cccnc2)no1	SENP7 block 81, SENP6 block 84, SENP8 block-2 64 | SENP8 confirm inactive | SENP6 confirm 72 | SENP7 confirm 93 | Casp3 SENP sel 77 | Luc interf 64
CC(OC(=O)c1nc(Cl)ccc1Cl)C(=O)Nc1ccc2c(c1)OCCO2 (configuration not stated)	none
COc1cc(NC(=O)c2ccc(C(C)(C)C)cc2)c(OC)cc1NC(=O)CN1CCCCC1	none
CC(=O)NCc1ccc(-c2nc3ccccc3s2)cc1	SENP7 block 72, SENP6 block 80, SENP8 block-2 64 | SENP8 confirm inactive | SENP6 confirm 59 | SENP7 confirm 87 | Casp3 SENP sel 77 | Luc interf inactive
Fc1ccccc1-c1nc(-c2ccc(Br)o2)no1	SENP7 block 89.0, SENP6 block 84.5, SENP8 block-2 84.8 | SENP8 confirm inactive | SENP6 confirm 82.9 | SENP7 confirm 97.4 | Casp3 SENP sel 68.1 | Luc interf inactive
CN(c1ccc(C(=O)Nc2ccc3c(c2)OCO3)cc1)S(C)(=O)=O	SENP7 block 79, SENP6 block 82, Platelet DG rel 83, SENP8 block-2 55 | SENP8 confirm inactive | SENP6 confirm inactive | SENP7 confirm 74 | Casp3 SENP sel 73 | Luc interf inactive
COc1ccc(C(=O)NCc2nnc(SCC(=O)N3CCCC3)o2)cc1OC	none
COc1ccc(COC(=O)c2c(C)nn(-c3ccccc3)c2Cl)cc1	SENP6 block 61.5 | SENP8 confirm inactive | SENP6 confirm inactive | SENP7 confirm 53.8 | Casp3 SENP sel inactive | Luc interf inactive
O=c1cc(-c2ccc(Cl)cc2)[nH]c2ccccc12	none (no result: SENP8 block-1)
O=C(NCc1cc(Cl)cc(Cl)c1)c1csc([C@@H]2C[C@H](O)[C@@H](CO)O2)n1	none (no result: SENP7 block, SENP6 block, Platelet DG rel, SENP8 block-2)
Cc1occc1C(=O)Nc1ccc(OCc2ccccc2)cc1	SENP7 block 100, SENP6 block 98, SENP8 block-2 96 | SENP8 confirm 90 | SENP6 confirm 100 | SENP7 confirm 104 | Casp3 SENP sel 99 | Luc interf 73
COc1cccc(NC(=O)n2ncc3c(C)cccc32)c1	SENP7 block 100, SENP6 block 99, SENP8 block-2 95 | SENP8 confirm 100 | SENP6 confirm 101 | SENP7 confirm 103 | Casp3 SENP sel 99 | Luc interf 98
CC(Oc1cc(F)ccc1[N+](=O)[O-])C(=O)N(C)CC(=O)Nc1ccccc1C(F)(F)F (configuration not stated)	none
Nc1cc(Cl)nc(N/N=C/c2c(O)ccc3ccccc23)n1	SENP6 block 58 | SENP8 confirm inactive | SENP6 confirm inactive | SENP7 confirm 84 | Casp3 SENP sel inactive | Luc interf inactive
O=C(COC(=O)CCc1c[nH]c2ccccc12)NCc1ccc2c(c1)OCO2	none
O=C1/C(=C/c2cccs2)COc2ccccc21	SENP7 block 83, SENP6 block 98, SENP8 block-2 81 | SENP8 confirm 86 | SENP6 confirm 92 | SENP7 confirm 90 | Casp3 SENP sel 69 | Luc interf 94
N#Cc1ccc(Cn2ccnc2C(=O)Nc2ccccc2)cc1	none

Screens deposited in PubChem by several laboratories.
